From PubChem BioAssay (EPA / NIEHS)
Records with an inconclusive call do not appear. The source made the active and inactive calls. Rule for the calls, unless noted: active = hit-call score of the fitted dose curve at least 0.9, where 1 is the maximum; inactive = score below 0.9.

Assays:
[1] = CCTE_Shafer_MEA_dev_firing_rate_mean: CCTE's Neural Network Formation Assay for Mean Firing Rate, Shafer Lab (AID 2284031);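 for AC50: curve fitted for loss of firing so AC50 reflects decreased mean firing rate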
Summary of the method: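 Extracellular spike frequency, AUC over DIV 5–12 recordings, in rat cortical neuron MEA cultures dosed from plating; loss direction vs DMSO.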

[2] = CCTE_Shafer_MEA_dev_per_burst_spike_percent: CCTE's Neural Network Formation Assay for Percent of Spikes in a Burst, Shafer Lab (AID 2284032);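 for AC50: fitted as a decrease in burst spike percentage below DMSO baseline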
Summary of the method: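 Value is trapezoidal AUC over recordings on days 5, 7, 9 and 12 of the well-mean fraction of spikes falling in single-electrode bursts; rat cortical cultures exposed continuously from plating, treatment renewed DIV 5 and 9, fitted downward against DMSO.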

[3] = CCTE_Shafer_MEA_dev_active_electrodes_number: CCTE's Neural Network Formation Assay for Number of Active Electrodes, Shafer Lab (AID 2284040; active = hit-call score of the fitted dose curve at least 0.9, where 1 is the maximum;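 for AC50: potency for loss of active electrodes versus DMSO so lower counts are hits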)
Summary of the method: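 Developing rat cortical networks on MEAs, exposed DIV 0–12. Value is the AUC of active-electrode counts (≥5 spikes/min) from days 5, 7, 9, 12, relative to DMSO.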

[4] = CCTE_Shafer_MEA_dev_burst_rate: CCTE's Neural Network Formation Assay for Burst Rate, Shafer Lab (AID 2284042);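 for AC50: potency for loss of burst rate below DMSO control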
Summary of the method: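 Developmental network assay measuring how 12-day exposure of rat cortical neuron cultures alters bursting on extracellular MEA recordings. Values are AUC of well-mean burst rate across four recording days, relative to DMSO vehicle.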

[5] = CCTE_Shafer_MEA_dev_per_burst_interspike_interval: CCTE's Neural Network Formation Assay for Burst Interspike Interval, Shafer Lab (AID 2284044);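 for AC50: potency for a decrease of within-burst interspike interval below DMSO level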
Summary of the method: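 Rat cortical primary cultures, 16 electrodes/well; compound from plating, renewed with full media change DIV 5 and 9. Spikes via adaptive detector; per-burst ISI well-mean over active bursting electrodes; AUC of DIV 5/7/9/12 recordings; loss-direction fit vs DMSO.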

[6] = CCTE_Shafer_MEA_dev_burst_duration_mean: CCTE's Neural Network Formation Assay for Mean Burst Duration, Shafer Lab (AID 2284045);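 for AC50: curve fitted for loss meaning shorter burst duration than DMSO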
Summary of the method: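 Network-formation assay in primary rat cortical neurons; treatment spans twelve days of development. Mean burst duration per well is integrated by trapezoidal AUC and fitted in the loss-of-signal direction against DMSO baseline.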

[7] = CCTE_Shafer_MEA_dev_interburst_interval_mean: CCTE's Neural Network Formation Assay for Mean Interburst Interval, Shafer Lab (AID 2284046);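 note: well-mean interburst interval of bursting electrodes as AUC over four recording days; curve fitted for decrease in interburst interval relative to DMSO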
Summary of the method: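 Network formation assay in primary rat cortical cultures, exposed from DIV 0 to 12. Mean interburst interval per well, integrated as AUC over four recordings.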

[8] = CCTE_Shafer_MEA_dev_network_spike_number: CCTE's Neural Network Formation Assay for Number of Network Spikes, Shafer Lab (AID 2284048);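 note: synchronized bursts across electrodes counted on days 5 7 9 12 and integrated as AUC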;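 for AC50: fit as a loss of signal meaning fewer network spikes than DMSO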
Summary of the method: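 Extracellular recordings from 16-electrode wells track network formation in rat cortical cultures under continuous treatment from plating. The endpoint is network spike number, expressed as AUC across DIV 5–12 relative to DMSO vehicle.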

[9] = CCTE_Shafer_MEA_dev_network_spike_peak: CCTE's Neural Network Formation Assay for Mean Number of Electrodes in Network Spike, Shafer Lab (AID 2284049);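 for AC50: fitted for loss of signal meaning fewer electrodes in network spikes than DMSO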
Summary of the method: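 Continuous 12-day exposure of rat cortical cultures, starting at plating, on MEA plates. Endpoint: electrodes participating in network-spike peaks, AUC across DIV 5–12, DMSO as negative control.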

[10] = CCTE_Shafer_MEA_dev_spike_duration_mean: CCTE's Neural Network Formation Assay for Mean Spike Duration, Shafer Lab (AID 2284051);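 note: mean network spike duration pooled as area under curve over DIV 5 to 12 recordings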;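 for AC50: potency for a decrease in mean network spike duration versus DMSO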
Summary of the method: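 With DMSO as baseline, loss of mean network spike duration was scored from extracellular recordings of rat cortical neurons on MEA plates. Exposure spanned plating to DIV 12; the four recording days were collapsed into one AUC value.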

[11] = CCTE_Shafer_MEA_dev_network_spike_duration_std: CCTE's Neural Network Formation Assay for Standard Deviation of Network Spike Duration, Shafer Lab (AID 2284052);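 note: area under curve of spike duration SD across recording days 5 to 12; hits are decreases in network spike duration SD versus DMSO vehicle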
Summary of the method: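 Developing networks of rat cortical neurons were exposed over twelve days in vitro on 48-well MEA plates. Trapezoidal AUC of recordings (DIV 5–12) was analysed for signal loss relative to DMSO vehicle.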

[12] = CCTE_Shafer_MEA_dev_per_network_spike_spike_number_mean: CCTE's Neural Network Formation Assay for Mean Number of Spikes in a Network Spike, Shafer Lab (AID 2284053)
Summary of the method: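 First, rat cortical cells (1.5 x 10^5/well) were seeded onto MEA wells; second, dosing began at plating and was refreshed on DIV 5 and 9; finally, network-spike spike counts across DIV 5–12 were summarized as AUC.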

[13] = CCTE_Shafer_MEA_dev_per_network_spike_spike_percent: CCTE's Neural Network Formation Assay for Percent of Spikes in a Network Spike, Shafer Lab (AID 2284054)
Summary of the method: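 Developing networks of rat cortical neurons are dosed at day 0 and recorded extracellularly four times up to day 12. The endpoint is the area under the curve of percent spikes in network spikes, fitted in the negative direction relative to DMSO.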

[14] = CCTE_Shafer_MEA_dev_LDH: CCTE's Lactate Dehydrogenase Assay for Cytotoxicity in the Neural Network Formation Assay, Shafer Lab (AID 2284068; active = hit-call score of the fitted dose curve at least 0.9, where 1 is the maximum;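 note: exposure for twelve days from plating with re-dosing on DIV 5 and 9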)
Summary of the method: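 Developing rat cortical networks on MEA plates are exposed to compound for 12 days from plating. LDH activity is measured spectrophotometrically, with DMSO as baseline.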

[15] = CCTE_Shafer_MEA_dev_mutual_information_norm: CCTE's Neural Network Formation Assay for Mutual Information Normalization, Shafer Lab (AID 2284091);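 for AC50: mutual information between electrodes summarised as area under curve across four recording days; potency is for a decrease in mutual information relative to DMSO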
Summary of the method: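 Exposure of primary rat cortical neurons began at plating and ran to DIV 12, with full media and treatment renewal after DIV 5 and 9 recordings. Mutual information AUC (DIV 5–12) was analysed for loss versus DMSO.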

[16] = CCTE_Shafer_MEA_dev_correlation_coefficient_mean: CCTE's Neural Network Formation Assay for Mean Correlation Coefficient, Shafer Lab (AID 2284093);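 for AC50: well mean pairwise spike train correlation integrated as AUC over recording days 5 to 12; potency fitted for loss of correlation relative to DMSO vehicle wells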
Summary of the method: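 Extracellular firing from rat cortical networks on 48-well MEAs, DMSO-referenced, negative fitting direction. Compound present from plating to DIV12; mean pairwise correlation per well integrated over DIV5–12 recordings by trapezoidal AUC.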

[17] = UKN2_HCS_IMR90_cell_viability: Viability Assessment in the University of Konstanz (UKN) Leist Lab Neural Crest Cell Migration Assay in human induced IMR90 Pluripotent Stem Cells (UKN2) (AID 2284233);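 note: viability of neural crest cells differentiated from IMR90 iPSC measured by calcein-AM fluorescence imaging; cells exposed to compound for 24 h after a 24 h migration phase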
Summary of the method: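 cMINC format, iPSC-derived neural crest (IMR90); 24 h migration (EGF/FGF, N2-S), then 24 h toxicant. Calcein-AM/H-33342 stain 30 min; fluorescence intensity by HCS; DMSO-normalised, bidirectional fitting.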

Measured: AC50

CC1(C)[C@@H](C=C(Cl)Cl)[C@@H]1C(=O)O[C@@H](C#N)c1ccc(F)c(Oc2ccccc2)c1
active: [1] 5.76 µM | [2] 15 µM | [3] 10.2 µM | [9] 11.8 µM | [10] 6.21 µM | [12] 5.82 µM | [13] 15 µM | [15] 2.39 µM | [16] 5.16 µM
inactive: [4] | [5] | [6] | [7] | [8] | [11] | [14]

C#CCN(C)[C@H](C)Cc1ccccc1
inactive: [1] | [2] | [3] | [4] | [5] | [6] | [7] | [8] | [9] | [10] | [11] | [12] | [13] | [14] | [15] | [16]

O=[As](O)(O)O
active: [17] 104 µM

CCOP(=O)(OCC)SCSC(C)(C)C
active: [3] 16.2 µM | [9] 49.5 µM | [14] 49.5 µM
inactive: [1] | [2] | [4] | [5] | [6] | [7] | [8] | [10] | [11] | [12] | [13] | [15] | [16] | [17]

C[C@H](N)Cc1ccccc1
inactive: [1] | [2] | [3] | [4] | [5] | [6] | [7] | [8] | [9] | [10] | [11] | [12] | [13] | [15] | [16]

O.O.O.O.O.[Cd+2].[Cd+2].[Cl-].[Cl-].[Cl-].[Cl-]
active: [1] 0.227 µM | [2] 0.316 µM | [3] 0.362 µM | [4] 0.188 µM | [5] 0.812 µM | [6] 0.375 µM | [7] 0.863 µM | [8] 0.117 µM | [9] 0.372 µM | [10] 0.295 µM | [11] 0.181 µM | [12] 0.226 µM | [13] 0.228 µM | [14] 0.499 µM | [15] 0.135 µM | [16] 0.246 µM

CCOP(=O)(Oc1cnc(C(C)(C)C)nc1)OC(C)C (stereo not drawn)
active: [3] 29.2 µM | [14] 11.4 µM
inactive: [1] | [2] | [4] | [5] | [6] | [7] | [8] | [9] | [10] | [11] | [12] | [13] | [15] | [16] | [17]

CC1(C)C(C=C(Cl)Cl)[C@H]1C(=O)O[C@H](C#N)c1cccc(Oc2ccccc2)c1 (stereo partly drawn)
inactive: [17]

[CH3][Sn]([CH3])[CH3]
active: [1] 0.571 µM | [2] 1.62 µM | [3] 0.212 µM | [4] 0.559 µM | [5] 2.33 µM | [6] 0.992 µM | [7] 2.36 µM | [8] 0.0944 µM | [9] 0.224 µM | [10] 0.151 µM | [11] 0.0773 µM | [12] 0.222 µM | [13] 0.221 µM | [14] 0.174 µM | [15] 0.221 µM | [16] 0.222 µM

O=C1N[C@@H]2C(=C[C@H](O)[C@@H](O)[C@H]2O)c2cc3c(c(O)c21)OCO3
active: [17] 0.218 µM

C[n+]1ccc(-c2ccccc2)cc1
active: [3] 4.33 µM | [9] 6.52 µM | [14] 4.7 µM | [16] 8.7 µM
inactive: [1] | [2] | [4] | [5] | [6] | [7] | [8] | [10] | [11] | [12] | [13] | [15] | [17]

Clc1cc(Cl)c(-c2cc(Cl)c(Cl)c(Cl)c2Cl)cc1Cl
active: [17] 13.3 µM

CC1(C)[C@H](C=C(Cl)Cl)[C@H]1C(=O)OCc1c(F)c(F)cc(F)c1F
active: [1] 23.4 µM | [2] 23.1 µM | [3] 23 µM | [4] 23.7 µM | [5] 13.7 µM | [6] 9.92 µM | [7] 13.9 µM | [8] 23.3 µM | [9] 16.7 µM | [10] 22.8 µM | [12] 13.1 µM | [13] 12.8 µM | [15] 13.4 µM | [16] 10.7 µM
inactive: [11] | [17]

COP(=O)(OC)SCN1C(=O)c2ccccc2C1=O
inactive: [1] | [2] | [3] | [4] | [5] | [6] | [7] | [8] | [9] | [10] | [11] | [12] | [13] | [14] | [15] | [16] | [17]

C=CCN1CC[C@]23c4c5ccc(O)c4O[C@H]2C(=O)CC[C@@]3(O)[C@H]1C5
inactive: [1] | [2] | [4] | [5] | [6] | [7] | [8] | [9] | [10] | [11] | [12] | [13] | [14] | [15] | [16]

[CH3][Sn]([CH3])([CH3])[Cl]
active: [17] 4.51 µM

CCOP(=S)(OCC)SCS(=O)C(C)(C)C (stereo not drawn)
active: [9] 0.555 µM
inactive: [1] | [2] | [3] | [4] | [5] | [6] | [7] | [8] | [10] | [11] | [12] | [13] | [14] | [15] | [16] | [17]

CN1CC=C(c2ccccc2)CC1
inactive: [17]

CC(=O)[O-].[Tl+]
inactive: [1] | [2] | [3] | [4] | [5] | [6] | [7] | [8] | [9] | [10] | [12] | [13] | [14] | [15] | [16]
active: [11] 12.1 µM | [17] 90 µM

CC(C)CC(C)c1sccc1NC(=O)c1cn(C)nc1C(F)(F)F (stereo not drawn)
active: [17] 77.1 µM

Cn1nc(C(F)(F)F)c(CS(=O)(=O)C2=NOC(C)(C)C2)c1OC(F)F
active: [1] 91.6 µM | [2] 80.9 µM | [3] 73.6 µM | [5] 26.3 µM | [9] 50 µM | [10] 31.2 µM | [12] 50 µM | [14] 80.6 µM | [16] 32.7 µM
inactive: [4] | [6] | [7] | [8] | [11] | [13] | [15] | [17]

CC1(C)C(C=C(Cl)Cl)C1C(=O)O[C@H](C#N)c1cccc(Oc2ccccc2)c1 (stereo partly drawn)
active: [1] 0.711 µM | [2] 4.59 µM | [3] 4.44 µM | [4] 1.95 µM | [5] 2.89 µM | [6] 0.65 µM | [7] 8.7 µM | [8] 7.66 µM | [9] 2.75 µM | [10] 2.95 µM | [11] 3.1 µM | [12] 2.74 µM | [13] 7.68 µM | [14] 5.77 µM | [15] 2.9 µM | [16] 4.48 µM
inactive: [17]
